Measurements: PubChem BioAssay (NCI)
This is part of a sample that, as a whole, favours compounds with a hit. Of some 83,000 tested, about 20% had one in any assay.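 Plates (96-well) were seeded with cells, treated with compound at one concentration, and incubated for 48 hours before percent growth was determined.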 Values without a mark were called inactive. The source made the active and inactive calls. Rule for the calls: active = growth percent below 10; inactive = the rest.

What was measured:
Assay in all cases: NCI-60 one-dose screen, 48 h (100 = growth as untreated, 0 = no growth, -100 = all killed)
[1] = test system: DU-145 prostate; details: 10 µM unless noted
[2] = test system: K-562 leukemia; details: 10 µM unless noted
[3] = test system: MALME-3M melanoma; details: 10 µM unless noted
[4] = test system: MDA-MB-231 breast; details: 10 µM unless noted
[5] = test system: RXF 393 renal; details: 10 µM unless noted
[6] = test system: SF-268 CNS; details: 10 µM unless noted
[7] = test system: SF-295 CNS; details: 10 µM unless noted
[8] = test system: SF-539 CNS; details: 10 µM unless noted
[9] = test system: UACC-257 melanoma; details: 10 µM
[10] = test system: M14 melanoma; details: 10 µM unless noted

| Compound | growth [1] | growth [2] | growth [3] | growth [4] | growth [5] | growth [6] | growth [7] | growth [8] | growth [9] | growth [10] |
| --- | --- | --- | --- | --- | --- | --- | --- | --- | --- | --- |
| O=C(O)C(Cc1ccccc1)N1C(=O)/C(=C/C(Cl)=C/c2ccc([N+](=O)[O-])cc2)SC1=S (stereo not given) | 35% | 9.61% (active) | 3.53% (active) | 29.5% | -47.1% (active) | 19.2% | 88.8% | 29.6% | 18.1% | -13.7% (active) |
| Nc1c(C(=O)Nc2ccccc2)sc2nc3c(cc12)CCC3 | 96.8% | 35.4% | 77.9% | 80.7% | 95.4% | 94% | 106% | 80.2% | 90.5% | 69.7% |
| COc1ccc(-c2cn[nH]c2-c2cc(OC)c3c(c2)OCCO3)cc1 | 9.03% (active) | 9.59% (active) | 97.9% | 17.1% | -14% (active) | 25.1% | 28.7% | -34.3% (active) | 75% | 10.6% |
| CC(C)[C@H](CO)Nc1nc(Nc2ccc(C(=O)NCCNS(=O)(=O)c3cccc4c(N(C)C)cccc34)c(Cl)c2)c2ncn(C(C)C)c2n1 | 29% | 10.9% | 51.2% | 7.36% (active) | -57.1% (active) | 0.765% (active) | -16.5% (active) | -50.2% (active) | 3.15% (active) | 23.5% |
| COc1ccc(-n2c(C)cc(-c3ccccc3)c2C)cc1 | 73.9% | 15.6% | 36.9% | 6.48% (active) | 10.1% | 75.5% | 34.1% | 62% | 40.3% | 15.9% |
| COc1ccc(-c2nc3sccn3c2-c2ccnc(NCCNS(=O)(=O)c3ccc(C(F)(F)F)cc3)n2)cc1 | 15.8% | 6.19% (active) | 8.25% (active) | 16% | 18.5% | 0.178% (active) | -28.5% (active) | 0.637% (active) | 13.3% | 10.1% |
| COc1cc(/C=C2\CCCC3=C2NC(C)=NC3c2cc(OC)c(OC)c(OC)c2)cc(OC)c1OC (stereo not given) | 4.92% (active) | 11.1% | 30.2% | 13% | 22.7% | 21.2% | -25% (active) | 13.5% | 43.8% | -42% (active) |
| COc1ccc(/C=N/NC(=O)Cn2c(Cc3cccc4ccccc34)nc3ccccc32)cc1 | 105% | 89.4% | 92.4% | 91.2% | 109% | 95.6% | 88.9% | 90.7% | 99.4% | 105% |
| O=c1[nH]c2ccccc2cc1-c1nnc(Cc2ccccc2)o1 | 71.1% | 30.8% | 55.8% | 79.6% | 76.1% | 78.4% | 99.7% | 80.8% | 80% | 65.8% |
| COc1cc(-c2cc(/C=C3\CCCCC3=O)[nH]n2)cc(OC)c1OC | 95.4% | 79.4% | 101% | 94.6% | 96.1% | 96.8% | 96.4% | 103% | 95% | 101% |
| O=C(N/N=C/c1c(Cl)cccc1Cl)c1ccccc1Nc1ccnc(C(F)(F)F)c1 | 109% | 78.4% | 81% | 73.8% | 49.3% | 73.2% | 72.9% | 86.6% | 60.4% | 71.6% |
| CCOC(=O)C1=C(CSC(=S)N(C2CCCCC2)C2CCCCC2)N(C)C(=O)NC1c1ccccc1 (stereo not given) | 46.8% | 35.2% | 71.8% | 62.9% | 43.6% | 49% | 39.9% | 71.6% | 61.4% | 56.9% |
| CCN(CC)P(=O)(N(CC)CC)N(CCCSC/C=C(\C)CC/C=C(\C)CCC=C(C)C)CCCN1CCN(C)CC1 | 106% | 71.8% | 98.7% | 111% | 91.3% | 102% | 96.4% | 106% | 110% | 107% |
| NS(=O)(=O)c1ccc(NCC(=O)Nc2ccc(-c3nc4ccccc4s3)cc2)cc1 | 47% | 8.38% (active) | 53.6% | 45% | 99.9% | 25.1% | 98.8% | 91.4% | 97.2% | 45.6% |
| COc1c(NC[C@H]2OC(O)[C@H](O)[C@@H](O)[C@@H]2O)c(=O)c1=O (stereo not given in full) | 115% | 96.4% | 92.9% | 106% | 96.6% | 102% | 107% | 94.1% | 102% | 108% |
| Cc1cc(C)c(S(=O)(=O)N2CCN(c3cc4c(cc3F)c(=O)c(C(=O)O)cn4C3CC3)CC2)c(C)c1 | 71.4% | 63.5% | 59.7% | 84.6% | 51.3% | 56.7% | 33.3% | 46.5% | 86.9% | 63.5% |
| Cc1ccc(Oc2nc3ccccc3cc2-c2nnc(Cn3c(COc4ccccc4)nc4ccccc43)o2)cc1 | 63.5% | -3.18% (active) | 72.5% | 47.7% | 60.3% | 20.6% | 92% | 63.3% | 94.6% | 45.5% |
| N#Cc1ncc(-c2ccc(F)c(F)c2F)c(NC2CCCCCC2)n1 | 95.8% | 76.8% | 131% | 67% | 77.5% | 66.6% | 97.8% | 93.7% | 81.5% | 97.8% |
| CC/C(=C(\c1ccc(O)cc1)c1ccc(OCCN(C)CCN(C)C(=O)CCC(=O)c2c(C)[nH]c(/C=C3\N=C(c4ccc[nH]4)C=C3OC)c2C)cc1)c1ccccc1 | 46.9% | 5.83% (active) | 55.4% | 9.16% (active) | 66.1% | 69.8% | 95.9% | 63.2% | 104% | 20.7% |
| CCOC(=O)C(Cc1ccccc1)n1c(O)c(C=Nc2ccc(C(=O)OCCN(CC)CC)cc2)sc1=O (stereo not given) | 106% | 89.3% | 90.1% | 89.3% | 84.7% | 97.2% | 104% | 86.5% | 77.4% | -36.1% (active) |
| O=C(CN1CCN(c2cc3c(cc2F)c(=O)c(C(=O)O)cn3C2CC2)CC1)Nc1ccc(C(=O)/C=C/c2ccc(Cl)cc2)cc1 | 120% | 104% | 100% | 115% | 94.1% | 121% | 82.1% | 99.5% | 103% | 96.3% |
| COC1=CC(c2ccc[nH]2)=N/C1=C\c1[nH]c(C)c(CCCn2cc(CCCCCCCCC[C@@H]3Cc4cc(O)ccc4C4CC[C@]5(C)[C@@H](O)CC[C@H]5C43)nn2)c1C (stereo not given in full) | 33.3% | 28% | 137% | -12.8% (active) | 28.1% | 58.2% | 65.2% | 59.1% | 98.5% | 74% |
| COc1cc(OC)c(C(=O)/C=C/c2cccc(C(F)(F)F)c2)c(OC)c1 | 11.6% | 11.8% | 51.4% | 20.7% | -12.9% (active) | 14.7% | 17.4% | -0.21% (active) | 31.3% | 9.53% (active) |
| CCOC(=O)CC(C#N)(CC(=O)OCC)C(=O)OCC | 113% | 111% | 127% | 101% | 99.6% | 111% | 101% | 107% | 73.9% | 102% |
| O=C1c2ccccc2C(=O)c2c1oc1oc3c(c(=O)c21)c(=O)n(-c1ccccc1)c1ccccc31 | 94.4% | 26.8% | 42% | 97.3% | -14.1% (active) | 34.3% | 18.4% | -5.45% (active) | 101% | 44.7% |
| COC1=CC(c2ccc[nH]2)=N/C1=C\c1[nH]c(C)c(C(=O)CCCCC(=O)Nc2ccccc2)c1C | 6.29% (active) | 62.4% | 87.7% | -10.1% (active) | -63.9% (active) | 44.1% | -2.61% (active) | 78.6% | 74.4% | 13.1% |
| Cc1ccc(Nc2ncnc3c2sc2ncccc23)cc1 | 108% | 53.8% | 107% | 103% | 88.2% | 97.6% | 110% | 100% | 99.5% | 101% |
